# Source: the supplement of paper PMC3334620
# The full ranking holds about 33,000 sequences; the median of “E-score (-0.5 to 0.5)” is about -0.04, and the highest 2% start at about 0.36. The sample as a whole holds a higher share of the highest values than the screen did.
# Molecular target: T1, Hmlalpha2 (UniProt P0CY09)
# T1 sequence: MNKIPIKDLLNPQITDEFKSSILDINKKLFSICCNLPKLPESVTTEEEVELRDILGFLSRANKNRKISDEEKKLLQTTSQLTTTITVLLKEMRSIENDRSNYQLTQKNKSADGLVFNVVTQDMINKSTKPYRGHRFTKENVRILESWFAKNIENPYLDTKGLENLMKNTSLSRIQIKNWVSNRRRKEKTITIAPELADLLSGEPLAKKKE
# Test: PBM E-score (8-mer binding enrichment) (E-score (-0.5 to 0.5)); higher = stronger / more preferred TF binding
# Settings: protein concentration: 200 nM; construct: GST-full length
# Outline: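 Yeast transcription factors carrying a GST tag, as full-length proteins or DNA-binding domains, were produced by PURExpress in vitro transcription/translation. About 100-200 nM protein was applied to universal all-10-mer Agilent arrays, double-stranded by primer extension on fresh or once-stripped slides. Bound protein was detected with fluorescent anti-GST, and scans were normalised with masliner. The Universal PBM Analysis Suite gave each ungapped eight-base word, pooled with its reverse complement, an E-score, a modified Wilcoxon-Mann-Whitney statistic.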
row,Sequence,PBM E-score
1,TAATGTGA,0.19
2,AATCAACC,-0.103
3,ATCACGCG,0.144
4,GTCAGTAA,0.133
5,CGAGGGTA,-0.233
6,TACATATA,0.374
7,ATGTTGTA,0.406
8,GCACACAA,0.155
9,AAGTTATG,0.256
10,CCACTACA,0.212
11,GATGTGGA,-0.0421
12,GTTTTACA,0.408
13,AACACGCG,0.406
14,AGTACAAG,0.267
15,GACTTACA,0.274
16,ACGTGTGC,0.172
17,TGTATAAA,0.342
18,AGGAGTGG,-0.145
19,GAGTAGCA,-0.0964
20,GGTAAACA,0.333
21,TTATCGAA,0.0652
22,AAGGATCT,-0.17

row,Sequence,PBM E-score
1,AATTAGAA,0.0299
2,TGTAAAAA,0.444
3,CAACATGA,0.449
4,TACTTACA,0.379
5,CTTTTACA,0.453
6,CACATGCA,0.234
7,GCGTTAAC,0.379
8,CTTTTGCA,0.105
9,CTGGATCC,-0.25
10,ATTAAGTC,0.189
11,CAATATAC,0.131
12,ATGTTTGC,0.166
13,CTATACAC,0.213
14,AGTGTATA,0.114
15,ATTGCCCC,-0.315
16,GATTACAC,0.483
17,TCATCCCA,-0.231
18,ATTTACGC,0.347
19,ACGTTAAC,0.281
20,TGCCACCA,-0.261
21,AACATGTA,0.484
22,ATGTCAAG,0.305

row,Sequence,PBM E-score
1,ATATCACC,0.0884
2,CCTATTCA,-0.319
3,GGTGTAAC,0.288
4,CGCGCACA,0.133
5,AAACATCC,0.17
6,ACAGAAAT,0.107
7,ACGCTACG,0.0651
8,GCTTACAA,0.275
9,ATGTTATC,0.401
10,CATACACA,0.336
11,CTGTAATC,0.243
12,GACCCAGA,-0.168
13,AAACAACT,0.0928
14,CCTGTGTC,0.0583
15,CATGCGCC,-0.0099
16,AGGGTGTA,0.186
17,ATGTTAAC,0.448
18,ATGACACA,0.302
19,CCCGATTC,-0.0455
20,CGATCTCA,-0.0804
21,CACACGGG,0.218
22,ACATGGGT,0.382

row,Sequence,PBM E-score
1,TGCTGTAA,0.17
2,CGTTACAG,-0.0046
3,CTCGAGTC,-0.178
4,AGTAGAAA,0.124
5,CTGTATTA,0.191
6,ATCGCGGA,-0.302
7,TATATACA,0.389
8,CGGTCAGA,-0.199
9,AAACGTGG,-0.0689
10,GAGGGAAC,-0.165
11,GATGTACC,0.135
12,ACGTACAG,0.0878
13,CATGCGAC,0.0966
14,GGCTCTTA,-0.184
15,GATGTGCA,-0.091
16,CGAGATCG,-0.0661
17,ATGCGTTG,0.205
18,TACAAGGA,0.291
19,ACTTGCCA,-0.0087
20,AACCTCTC,-0.275
21,CCCTTAGA,-0.353
22,AACATTAC,0.332

row,Sequence,PBM E-score
1,ATACACGG,0.445
2,CGAATACG,0.259
3,CAACACCA,0.207
4,AAATGTAC,0.236
5,GGCGGTCA,-0.283
6,TAAGTGGA,0.0716
7,GTCATCGA,-0.0402
8,CTGTGTAA,0.483
9,AATGTAAC,0.296
10,TCATGTCA,0.359
11,GTGTTAAA,0.462
12,AATACGCA,0.385
13,AGGCATTC,-0.265
14,CAGACACG,0.0667
15,CCTAAGAG,-0.136
16,ACAGAGAG,-0.0914
17,CCTACACC,-0.00672
18,AGGGCCAG,-0.22
19,ATAGACTG,-0.0652
20,ATGTATAC,0.435
21,AGATGCCA,-0.254
22,AAACGGGT,0.153
